Results filed as inconclusive are left out. Activity calls are given as the source filed them. Calls follow the shape of the dose curve; as a rule, active = well fitted inhibition curve with a large enough effect; inconclusive = small, poorly fitted or top-dose-only effect; inactive = flat fitted curve, though single readings scatter.

This assay concerns HaCat. Kind of assay: Cytotoxic Profiling of Annotated Libraries Using Quantitative High-Throughput Screening (AID 1296008). Also: nearly all actives have a fitted effect of over 60% in size. The following applies: Five cell lines viability, CellTiter-Glo ATP luminescence, 48-72 h; max response: stronger effect = lower value. The method, boiled down: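 Cytotoxicity was measured as CellTiter-Glo ATP luminescence, read after 10 min at room temperature. Compound treatment of the cells lasted 48 or 72 hr at 37 degrees Celsius in a qHTS format.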
`COc1cccc(OC)c1-c1ccc(C[C@H](NC(=O)c2c(Cl)cccc2Cl)C(=O)O)cc1`: the outcome was inactive.

For the compound `Nc1ncnc2c1c(COc1cccc(Cl)c1)nn2C1CCOCC1`, the result was inactive. In the case of `C=C1CC/C=C(/C(=O)O)CCC2C1CC2(C)C` (stereo not given) it was “inactive”; in that of `COC(=O)C1=CO[C@@H](O[C@@H]2O[C@H](CO)[C@@H](O)[C@H](O)[C@H]2O)[C@@H]2[C@@H](C)[C@@H](O)C(O)[C@H]12` (stereo not given in full), “inactive”. Take `C=C1C(=O)O[C@@H]2CC(C)=C([C@@H](C)CCCOC(C)=O)[C@@H](O)[C@H]12`: the compound was called inactive. On to `O=C(C[C@@H]1C(C(=O)O)=CO[C@@H](O[C@@H]2O[C@H](CO)[C@@H](O)[C@H](O)[C@H]2O)/C1=C\CO)OCCc1ccc(O)c(O)c1`, for which the compound was called inactive. As for `C/C1=C\CC(C)(C)/C=C/C/C(C(=O)O)=C/CC1`, the entry is “inactive”; as for `OC[C@H]1O[C@@H](OCc2ccccc2)[C@H](O[C@@H]2OC[C@@H](O)[C@H](O)[C@H]2O)[C@@H](O)[C@@H]1O`, “inactive”; as for `COc1cc(/C=C/C(=O)O)ccc1O[C@@H]1O[C@H](CO)[C@@H](O)[C@H](O)[C@H]1O[C@@H]1OC[C@](O)(CO)[C@H]1O`, “inactive”. As for `COC(=O)C1(C)CCCC2(C)c3ccc(C(C)C)cc3C(O)C(O)C12` (stereo not given), the entry is “inactive”; as for `O=C(O)CC(CCc1ccccc1)OC1OC(CO)C(O)C(O)C1O` (stereo not given), “inactive”.

For `CC1=C[C@@H]2[C@H]3[C@@H]4O[C@@](C)(CC[C@H]4O)[C@H]3CC(=O)[C@]23C(=O)N[C@@H](CC(C)C)[C@@H]3[C@@H]1C`, the outcome was inactive. As for `COc1ccc(/C=C/C(=O)O[C@@H]2[C@@H](O[C@@H]3O[C@H](CO)[C@@H](O)[C@H](O)[C@H]3O)[C@@H](O)[C@H](O[C@H]3C4C=CO[C@@H](O[C@@H]5O[C@H](CO)[C@@H](O)[C@H](O)[C@H]5O)C4[C@@]4(CO)O[C@@H]34)O[C@H]2C)cc1` (stereo not given in full), the entry is “inactive”.

For the compound `NCCCCN(Cc1nc2ccccc2[nH]1)[C@H]1CCCc2cccnc21`, the outcome was inactive. Take `COc1cc(/C=C/C(=O)OC[C@H]2O[C@@H](OC3CC(C)=C(C(=O)O)C(C)(C)C3)[C@H](O)[C@@H](O)[C@@H]2O)cc(OC)c1O` (stereo not given in full): the call was inactive. With `CC1CCC2(NC1)OC1C(O)C3C4CCC5CC(O[C@@H]6O[C@H](CO)[C@@H](O)[C@H](O)[C@H]6O[C@@H]6O[C@@H](C)[C@H](O)[C@@H](O)[C@H]6O)CCC5(C)C4CCC3(C)C1C2C` (stereo not given in full), the compound was called inactive. As for `O=C(O)CCc1c(C(=O)O)[nH]c2cc(Cl)cc(Cl)c12`, the entry is “inactive”. On to `C=C(C(=O)OC)[C@]12O[C@@](C)(CC[C@@]3(O)/C(=C\C)C(=O)O[C@]3(C)C[C@@H]1OC(=O)C(CO)CN1CCCC1C(=O)O)CC2=O` (stereo not given in full), for which the outcome was inactive. In the case of `CC(C)c1cc2c(c(O)c1O)[C@@]13CCCC(C)(C)C1[C@@H](O)[C@@H]2OC3=O` (stereo not given in full) it was “inactive”; in that of `CC1CC(O)/C=C/C(O)/C=C\C(=O)O1` (stereo not given), “inactive”; in that of `C=C1C(=O)O[C@@H]2C[C@]3(C)[C@@H](CCC(C)=O)[C@@H]3C[C@H]12`, “inactive”. For `C/C(=C\C(=O)C[C@@]12C(=O)O[C@]3(C)CC[C@H]1C[C@H]23)C(N)=O`, the call was inactive.

Consider `C=C(COC(=O)CC(C)C)C1Cc2cc(C(C)=O)ccc2O1` (stereo not given), for which the call was inactive. Turning to `CN(C)CCC[C@]1(c2ccc(F)cc2)OCc2cc(C#N)ccc21`, the compound was called inactive. In the case of `C=C1C(OC(C)=O)[C@@]23CCC4[C@](C)(C(=O)O)CCC[C@@]4(C)[C@]2(O)CC[C@H]1C3` (stereo not given in full) it was “inactive”; in that of `CC(=O)OC1C(CO)OC(O[C@H]2[C@H](OC(=O)[C@]34CCC(C)(C)C[C@H]3C3=CCC5[C@@]6(C)CC[C@H](O[C@@H]7O[C@H](C(=O)O)[C@@H](O)[C@H](O[C@@H]8OC[C@@H](O)[C@H](O)[C@H]8O)[C@H]7O[C@@H]7O[C@H](CO)[C@H](O)[C@H](O)[C@H]7O)[C@@](C)(C=O)C6CC[C@@]5(C)[C@]3(C)C[C@H]4O)O[C@H](C)[C@H](OC3OC(C)C(OC4OCC(O)C(O)C4O)C(O)C3O)[C@@H]2O)C(O)C1O` (stereo not given in full), “inactive”. In the case of `O=C(O)c1cc(C(F)(F)F)ccc1N1CC[C@H](OCc2ccccn2)C1` it was “inactive”; in that of `C/C(=C\CCC(C)(C)O)CCO[C@@H]1O[C@H](CO[C@@H]2O[C@@H](C)[C@H](O)[C@@H](O)[C@H]2O)[C@@H](O)[C@H](O)[C@H]1O`, “inactive”. In the case of `O=[N+]([O-])c1cc(Cl)ccc1S(=O)(=O)N1CCN(Cc2ccccc2)CC1` it was “inactive”; in that of `CC1(C)C[C@H](O)C[C@@]2(C)[C@H]1[C@H](O)C=C1COC(=O)[C@@]12O`, “inactive”.

Values taken from PubChem BioAssay (NCATS).
